Among the test systems are SK-MEL-2 melanoma; EKVX NSCLC; SN12C renal; UO-31 renal; TK-10 renal; ACHN renal; CAKI-1 renal; A498 renal; CCRF-CEM leukemia; MOLT-4 leukemia.
Assay in all cases: NCI-60 one-dose screen, 48 h (100 = growth as untreated, 0 = no growth, -100 = all killed)
What all share (settings): 10 µM unless noted

Compounds without any hit were thinned out: in the full panel of roughly 83,000, 20% have a hit.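 In brief: 96-well plates, 48 h treatment, single concentration, percent growth endpoint.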 A number with no mark means an inactive call. Active and inactive are the calls of the source. Rule for the calls: active = growth percent below 10; inactive = the rest.

On to `CN1CCN(CCOc2ccc(-c3cnc4c(-c5cccc(F)c5F)cnn4c3)cc2)CC1`, for which the growth with SK-MEL-2 melanoma was 99.9%; in the assay on EKVX NSCLC it was 78.6%; in the assay on SN12C renal, 90.3%; with UO-31 renal, 80.8%; in the assay with TK-10 renal, -64.2% (active); in the assay on ACHN renal it was -22.7% (active). Also, the growth with CAKI-1 renal was -8.23% (active); in the assay with A498 renal, 95.4%; in the assay with CCRF-CEM leukemia it was -13.3% (active); in the assay on MOLT-4 leukemia, 80.5%.
For `COc1ccc2c(c1)CCc1[nH]nc(-c3cc(OC)c(OC)c(OC)c3)c1-2`, the growth in the assay with SK-MEL-2 melanoma was 31.1%; with EKVX NSCLC, 33.7%; in the assay on SN12C renal, 31.9%; in the assay with UO-31 renal, 13.8%; in the assay with TK-10 renal it was 50.1%; with ACHN renal, 25.4%. Further, the growth in the assay on CAKI-1 renal was 26%; with A498 renal, -9.65% (active); with CCRF-CEM leukemia, 0.932% (active); in the assay with MOLT-4 leukemia, 9.32% (active).
As to `O=C(/C=C/c1ccccc1)c1ccc(Nc2nc(Nc3ccc(F)cc3)nc(Nc3ccc(Cl)cc3)n2)cc1`, the growth is 92% in the assay with SK-MEL-2 melanoma; 79.2% in the assay with EKVX NSCLC; 99.6% in the assay with SN12C renal; 82% with UO-31 renal; 106% with TK-10 renal; 93.1% in the assay with ACHN renal. Also, the growth was 87.4% in the assay with CAKI-1 renal, 94.5% in the assay with A498 renal, 26.3% in the assay with CCRF-CEM leukemia and 83.6% with MOLT-4 leukemia.
With `C/C=C(/C)n1cnc2c(Nc3ccccn3)nc(Cl)nc21`, the growth with SK-MEL-2 melanoma was 97.1%; with EKVX NSCLC, 96.9%; in the assay on SN12C renal it was 94.1%; with UO-31 renal it was 80.8%; in the assay on TK-10 renal, 114%; with ACHN renal, 99.9%. In addition, the growth was 94.2% with CAKI-1 renal, 111% in the assay with A498 renal, 104% in the assay on CCRF-CEM leukemia and 100% with MOLT-4 leukemia.
`O=C(NNC(=O)c1nc2cc(F)ccc2n2cccc12)c1cnccn1`: the growth is 67.1% in the assay with SK-MEL-2 melanoma; 29.2% with EKVX NSCLC; 40.2% with SN12C renal; 33.3% with UO-31 renal; 62.7% in the assay with TK-10 renal; 26% in the assay with ACHN renal. In addition, the growth in the assay on CAKI-1 renal is 27.9%; with A498 renal, 19.9%; with CCRF-CEM leukemia it was 17.1%; with MOLT-4 leukemia, 15%.
As to `CNC1=CC(=O)c2c(C(=O)OC)c(C)[n+]([O-])c(C)c2C1=O`, the growth with SK-MEL-2 melanoma is 70.7%; with EKVX NSCLC, 84%; with SN12C renal it was 40%; with UO-31 renal it was 90.7%; in the assay on TK-10 renal, 133%; in the assay with ACHN renal, 74.4%. For the same molecule, the growth in the assay on CAKI-1 renal is 74.4%; in the assay with A498 renal, 103%; in the assay with CCRF-CEM leukemia it was 81.6%; in the assay with MOLT-4 leukemia it was 95.6%.
For the molecule `C=CCOC(=O)C1=C(C)N(CC)C(=O)NC1c1c(Cl)n(C)c2ccccc12` (stereo not given), the growth in the assay on SK-MEL-2 melanoma was 108%; in the assay with EKVX NSCLC it was 98.4%; in the assay on SN12C renal, 102%; in the assay with UO-31 renal, 76.1%; with TK-10 renal, 102%; in the assay on ACHN renal it was 82.2%. Besides, the growth is 61.5% in the assay on CAKI-1 renal, 95% with A498 renal, -28% (active) in the assay with CCRF-CEM leukemia and 93.7% with MOLT-4 leukemia.
For `CNC(=O)c1cc(Oc2ccc3c(c2)sc2nc(-c4ccc(OC)cc4)cn23)ccn1`, the growth in the assay on SK-MEL-2 melanoma is 44.2%; in the assay on EKVX NSCLC it was 52.7%; in the assay on SN12C renal, 69.7%; in the assay with UO-31 renal, 52.2%; in the assay on TK-10 renal, 21.1%; in the assay with ACHN renal, 83.8%. The growth is 85.5% with CAKI-1 renal, 16.9% with A498 renal, 66.9% with CCRF-CEM leukemia and 76.6% with MOLT-4 leukemia.
In the case of `CCOC(=O)CC1CSC(Nc2ccccc2)=N1` (stereo not given), the growth is 97.4% with SK-MEL-2 melanoma; 104% in the assay with EKVX NSCLC; 103% with SN12C renal; 91.8% with UO-31 renal; 86% in the assay with TK-10 renal; 105% with ACHN renal. Besides, the growth is 103% with CAKI-1 renal, 83% in the assay on A498 renal, 98.3% with CCRF-CEM leukemia and 101% in the assay on MOLT-4 leukemia.
For the molecule `Cc1nn(-c2cc(NC3CCC(O)CC3)c3c(=O)[nH]c(CCC(F)(F)F)cc3c2)c2c1C(=O)CC(C)(C)C2` (stereo not given), the growth is 60.3% with SK-MEL-2 melanoma; 54% in the assay with EKVX NSCLC; 46.2% in the assay with SN12C renal; 39% in the assay on UO-31 renal; 61.7% in the assay on TK-10 renal; 31.5% in the assay with ACHN renal. In addition, the growth in the assay on CAKI-1 renal is 47.4%; in the assay with A498 renal it was 12.4%; in the assay with CCRF-CEM leukemia it was 66.6%; with MOLT-4 leukemia it was 40.8%.
As to `CN(C)CCN1C(=O)c2cccc3c(/C=C/CN4C(=O)c5cccc6cccc(c56)C4=O)ccc(c23)C1=O`, the growth was 104% with SK-MEL-2 melanoma; 109% in the assay with EKVX NSCLC; 79.9% in the assay on SN12C renal; 72% in the assay on UO-31 renal; 121% in the assay on TK-10 renal; 72.7% with ACHN renal. Also, the growth in the assay with CAKI-1 renal was 91%; with A498 renal it was 81.4%; with CCRF-CEM leukemia it was -44.1% (active); in the assay on MOLT-4 leukemia it was 34.3%.
As to `O=C1/C(=C2\SC(=S)N(C3CC3)C2=O)SC(=S)N1C1CC1`, the growth is 102% in the assay with SK-MEL-2 melanoma; 95.9% in the assay on EKVX NSCLC; 92.5% in the assay with SN12C renal; 77.4% with UO-31 renal; 108% in the assay with TK-10 renal; 97% in the assay on ACHN renal. Besides, the growth is 91.3% in the assay on CAKI-1 renal, 106% in the assay with A498 renal, 105% in the assay on CCRF-CEM leukemia and 103% in the assay on MOLT-4 leukemia.
For `CC1CCN(C(=O)CCCl)c2ccccc21` (stereo not given), the growth was 109% with SK-MEL-2 melanoma; 144% in the assay on EKVX NSCLC; 99.7% in the assay with SN12C renal; 75.8% with UO-31 renal; 95.7% in the assay with TK-10 renal; 117% in the assay with ACHN renal. Further, the growth in the assay on CAKI-1 renal was 119%; with A498 renal, 95.8%; in the assay on CCRF-CEM leukemia, 104%; in the assay on MOLT-4 leukemia, 118%.

Source of the values: PubChem BioAssay (NCI).
